Several values for one entry are separate records, joined by “and”; a condition that tells them apart may be missing. Equal entries are not always repeated. This is part of a sample that, as a whole, favours compounds with a hit. Of some 79,000 tested, about 15% had one in any assay. No stated cut-off is given here; in the data, active means growth inhibition above about 70%; inactive means the rest. Where a SMILES comes first, the peptide text is derived from it. [ ]: non-standard residue; d: D form. ξ: configuration not given here. ξF = NC(Cc1ccccc1)C(=O)O
Legend:
[1] = NCI Yeast Anticancer Drug Screen. Data for the rad50 strain (AID 155);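 further: 0% = growth of vehicle-only cultures of the same strain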; conditions: S. cerevisiae rad50 strain growth inhibition; at 50.0 µM; stronger effect = higher value
Outline: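 Growth of the mutant yeast was measured after compound exposure and referenced to vehicle-treated cultures.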

[2] = NCI Yeast Anticancer Drug Screen. Data for the mec2-1 strain (AID 157); conditions: S. cerevisiae mec2-1 strain, at 50.0 µM, stronger effect = higher value
Outline: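 Compounds were applied to mec2-1 yeast cells. Their growth was then compared with that of vehicle-treated cultures to give growth inhibition.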

[3] = NCI Yeast Anticancer Drug Screen. Data for the sgs1 mgt1 strain (AID 161);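 further: 0% = growth of cultures given vehicle only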; conditions: S. cerevisiae sgs1 mgt1 strain, at 50.0 µM, stronger effect = higher value
Outline: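 Percent growth inhibition was derived by comparing compound-exposed mutant yeast with vehicle-exposed cultures. The strain carries alterations in DNA damage repair.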

[4] = NCI Yeast Anticancer Drug Screen. Data for the cln2 rad14 strain (AID 165);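 further: 0% = growth equal to vehicle treated cultures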; conditions: S. cerevisiae cln2 rad14 strain, at 50.0 µM, stronger effect = higher value
Outline: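 Strain: cln2 rad14 yeast, altered in cell cycle control and DNA damage repair. Read-out: growth inhibition vs vehicle.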

[5] = NCI Yeast Anticancer Drug Screen. Data for the bub3 strain (AID 167); conditions: S. cerevisiae bub3 mutant strain, at 50.0 µM, stronger effect = higher value
Outline: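 Whole-cell yeast assay. The mutant strain was incubated with compounds, and growth inhibition was determined by comparison with vehicle-treated cells.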

[6] = NCI Yeast Anticancer Drug Screen. Data for the mlh1 rad18 strain (AID 175); conditions: S. cerevisiae mlh1 rad18 strain growth inhibition; at 50.0 µM; stronger effect = higher value
Outline: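 A repair-deficient yeast strain is exposed to test compound, and growth is scored relative to vehicle-treated controls.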

Measured: growth inhibition

COc1cc(C2c3cc4c(cc3C(OC(=O)c3ccc[n+](C)c3)C3COC(=O)C23)OCO4)cc(OC)c1OC (stereo unspecified)
inactive: [1] -16.2% and -3.1% | [2] -11.3% and 8.1% | [3] -11.3% and 2.3% | [4] -17.5% and -1.65% | [5] 13.1% and 41.8% | [6] 5.45% and 9.45%

CC(=O)N(O)CCCCCNC(=O)CCC(=O)N(O)CCCCCNC(=O)CCC(=O)N(O)CCCCCN
inactive: [1] 12.6% and 8% | [2] -9.65% and -0.45% | [3] 2.1% and -5.3% | [4] 6.9% and 5.75% | [5] 9.55% and 0.5% | [6] 11.4% and 4.05%

N#CC(C#N)=CN1CCOCC1
inactive: [1] -0.6% and 8.35% | [2] -24.1% and 8.95% | [3] 1.75% and -7.75% | [4] -22.5% and 10.4% | [5] -0.6% and -0.55% | [6] 4.1% and -12.9%

O=C1/C(=C/c2ccc(F)cc2)CCC/C1=C\c1ccc(F)cc1
inactive: [1] 26.6% and -14.2% | [2] -25.7% and -10.3% | [3] 34.2% and 1.45% | [4] 27.7% and -21.4% | [5] 15.4% and -5.45% | [6] 18.9% and -6.1%

CC(=O)O[C@@H]1C[C@H](C)CC[C@H]1C(C)C
inactive: [1] 5.85% and 0.6% | [2] -9.8% and -2.35% | [3] -3.05% and -3.7% | [4] 5.8% and 23% | [5] 4.5% and -1.45% | [6] -3.4% and -0.8%

CCOC(=O)C(N)CS (stereo unspecified)
inactive: [1] -1.35% and -31.1% | [2] -22.8% and -66.1% | [3] -2.5% and -6.05% | [4] -26.9% and 7.05% | [5] -28.3% and -30.7% | [6] 4.95% and -27.9%

CC(C)(CO)C(O)C(=O)NCCS(=O)(=O)O (stereo unspecified)
inactive: [1] -6.8% and -16.3% | [2] -4.35% and -1.8% | [3] 15.2% and 3.4% | [4] -14% and -11.9% | [5] 9.05% and 21.9% | [6] -3.1% and -27.3%

CC(C)(O)CN/C=C(\C(=O)OC(C)(C)C)N1C(=O)c2ccccc2C1=O
inactive: [1] 17.1% and -17% | [2] 3% and -6.7% | [3] 13.8% and -5.45% | [4] -39% and -11.5% | [5] -1.65% and -4.95% | [6] 2.8% and 17.6%

CCOC(=O)C(N)CCSC (stereo unspecified)
inactive: [1] -22.8% and -14.2% | [2] -14.3% and -7.65% | [3] -13.8% and -1% | [4] -39.4% and -16.6% | [5] -13.3% and -8.95% | [6] -5.05% and -17.5%

C1=NCCCN1
inactive: [1] 19.4% and 21.4% | [2] -7.95% and -23.4% | [3] 13.3% and 20.6% | [4] 9.4% and 6.35% | [5] 18.2% and 3% | [6] 22.2% and 18.6%

Cc1ccc2c(c1)P(=O)(O)c1cc(C)ccc1S2(=O)=O
inactive: [1] -0.75% and 4.5% | [2] 11.2% and -2.65% | [3] 6.75% and -4.1% | [4] -1.1% and -1.2% | [5] 0.45% and -9.3% | [6] -1.1% and -0.2%

O=C(Nc1ccccc1)C1CCCCC1CO (stereo unspecified)
inactive: [1] 18.9% and 7.15% | [2] 5.95% and 17.4% | [3] 9.95% and 22.1% | [4] 7% and 7.1% | [5] 2.65% and -6.15% | [6] 5.95% and 31.8%

NCC(=O)NC(Cc1ccccc1)C(=O)O (stereo unspecified) (H-Gly-[ξF]-OH)
inactive: [1] -28.9% and -14.6% | [2] -14.6% and -12.2% | [3] -1% and -20.6% | [4] -3.9% and -2.65% | [5] -8.25% and -10% | [6] -3.75% and -13.3%

NC(N)=NC(N)=Nc1ccc(S(N)(=O)=O)cc1
inactive: [1] 21.6% and 10.5% | [2] 14.7% and 4.3% | [3] 13.4% and 14.7% | [4] -13.8% and -48.6% | [5] 34.2% and -9.8% | [6] 34.2% and 18.5%

CC(C)c1ccc2c(c1)CC[C@H]1[C@](C)(C#N)CCC[C@]21C
inactive: [1] 1.1% and 0.25% | [2] -20.8% and -11.4% | [3] 0.6% and -17.2% | [4] -28.4% and -20.4% | [5] 1.25% and 13.2% | [6] 9.85% and 34.7%

CCOC(=O)C1CN(C)CC(c2ccccc2)C1=O (stereo unspecified)
inactive: [1] 12.3% and -8.7% | [2] 14.9% and 1% | [3] 16.1% and -3.5% | [4] -10.4% and -25.1% | [5] 9.25% and -4.45% | [6] 11.1% and 5.6%

O=[N+]([O-])c1ccc(S(=O)(=O)Cl)cc1
inactive: [1] 53.2% and 20.5% | [2] -3.75% and 6.75% | [3] 30.9% and 44.5% | [4] 35.8% and 23.1% | [5] 28.1% and 6.15% | [6] 52% and 52.5%

CC(C)CC(NC(=O)COc1ccc(Cl)cc1Cl)C(=O)O (stereo unspecified)
inactive: [1] -16.8% and -4.25% | [2] -3.15% and -14.4% | [3] 7.55% and -4.15% | [4] -50.5% and -21.7% | [5] 4.5% and 13.7% | [6] -3.8% and -11.1%

O=c1[nH][nH]c(=O)c2ccccc12
inactive: [1] 7.4% and 8.6% | [2] -24.6% and -7.45% | [3] -23.8% and -6.7% | [4] -1.3% and -12.8% | [5] -10.3% and -0.95% | [6] 2.75% and 25.1%

COc1c2occc2c(OC)c2c(=O)cc(C)oc12
inactive: [1] 20.9% and 2.55% | [2] -2.15% and -27.4% | [3] 16.8% and 9.95% | [4] -0.65% and 8.7% | [5] 7.9% and 5.95% | [6] 22.1% and 9.4%

Oc1ccc[n+](Cc2ccccc2)c1
inactive: [1] -7.85% and -26.4% | [2] -24.1% and -43.9% | [3] -47.3% and -12.4% | [4] 7.35% and 24.6% | [5] -49.5% and -22.8% | [6] -21.8% and -11.4%
